Results filed as inconclusive are left out. Calls of active or inactive are those of the source. Calls come from the whole dose curve; as a rule, active = well fitted activation curve with a large enough effect in the signal ratio in the repeat runs, with a control signal flat (not every such curve was filed as active); inconclusive = weak or mixed curves, or effect the other way; inactive = no such curve, though single readings can be large or run the other way; the % refers to the signal ratio.
What follows are compounds tested against Androgen receptor (Homo sapiens) (UniProt P10275) (assay: qHTS assay to identify small molecule agonists of the androgen receptor (AR) signaling pathway (AID 743036)). Settings: HEK293 AR-UAS-bla GripTite, beta-lactamase FRET ratio, 16 h; series mostly up to 62.4 µM.
Chain of Androgen receptor (Homo sapiens) (P10275 whole entry, looked up): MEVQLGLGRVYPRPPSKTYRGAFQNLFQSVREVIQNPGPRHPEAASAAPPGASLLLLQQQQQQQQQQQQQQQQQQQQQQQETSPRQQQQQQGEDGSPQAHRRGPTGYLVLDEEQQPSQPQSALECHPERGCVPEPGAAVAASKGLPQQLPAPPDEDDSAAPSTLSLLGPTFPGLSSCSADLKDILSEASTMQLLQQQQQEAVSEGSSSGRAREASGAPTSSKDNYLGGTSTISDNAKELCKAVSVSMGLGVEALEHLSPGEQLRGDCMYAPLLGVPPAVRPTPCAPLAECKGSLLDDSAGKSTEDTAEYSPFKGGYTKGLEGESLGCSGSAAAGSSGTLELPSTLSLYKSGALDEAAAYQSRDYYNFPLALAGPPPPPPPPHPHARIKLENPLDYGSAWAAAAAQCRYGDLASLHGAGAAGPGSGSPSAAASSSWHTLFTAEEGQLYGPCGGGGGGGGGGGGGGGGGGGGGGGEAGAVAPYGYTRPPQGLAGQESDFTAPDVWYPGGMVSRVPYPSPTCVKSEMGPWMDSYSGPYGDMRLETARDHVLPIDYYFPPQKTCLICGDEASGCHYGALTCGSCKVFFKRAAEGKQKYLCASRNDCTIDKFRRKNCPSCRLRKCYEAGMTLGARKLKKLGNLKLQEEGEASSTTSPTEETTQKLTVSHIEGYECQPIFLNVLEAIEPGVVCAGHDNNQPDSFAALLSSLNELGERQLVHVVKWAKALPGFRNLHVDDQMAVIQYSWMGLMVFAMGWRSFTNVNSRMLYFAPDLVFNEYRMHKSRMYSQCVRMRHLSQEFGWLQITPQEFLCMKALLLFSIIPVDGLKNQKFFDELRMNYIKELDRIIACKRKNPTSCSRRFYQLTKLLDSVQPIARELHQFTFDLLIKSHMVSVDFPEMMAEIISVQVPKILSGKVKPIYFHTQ
From the text: U.S. Tox21 Program National Center for Advancing Translational Sciences [NCATS] NIH Chemical Genomics Center [NCGC] U.S. Environmental Protection Agency [EPA] National Institutes of Environmental Health Sciences [NIEHS] National Toxicology Program [NTP] U.S. Food and Drug Administration [FDA] Tox21 Assay Overview: Androgen receptor (AR), a nuclear hormone receptor, plays a critical role in AR-dependent prostate cancer and other androgen related diseases. Endocrine disrupting chemicals (EDCs) and their interactions with steroid hormone receptors like AR may cause disruption of normal endocrine function as well as interfere with metabolic homeostasis, reproduction, developmental and behavioral functions. To identify the compounds that activate AR signaling, GeneBLAzer AR-UAS-bla-GripTite cell line (Invitrogen, Carlsbad, CA, USA) containing a beta-lactamase reporter gene under the control of an Upstream Activator Sequence (UAS) stably integrated into HEK293 cells was used to screen the Tox21 10K compound library.
Tox21 Assay Protocol Summary: AR-bla cells were dispensed at 2,000 cells/6 uL/well of assay medium into black wall/clear-bottom 1536-well plates using a Multidrop Combi (ThermoFisher Scientific, Waltham, MA) dispenser. After the assay plates were incubated at 37C and 5% CO2 for 4 h, 23 nL of compounds dissolved in DMSO, positive controls or DMSO only was transferred to the assay plate by a Pintool station (Kalypsys, San Diego, CA). The plates were incubated at 37C and 5% CO2 for 16 h. Then 1 uL of LiveBLAzerTM B/G FRET substrate was added using a Bioraptr Flying Reagent Dispenser (FRD) workstation (Beckman Coulter, Indianapolis, IN, USA). The plates were incubated at room temperature for 2 h, and fluorescence intensity was measured by an Envision plate reader (PerkinElmer, Shelton, CT).
`C=CC(=O)OCCC#N` was tested, and the outcome was “inactive”. `CC(C)(c1cc(Br)c(OCCO)c(Br)c1)c1cc(Br)c(OCCO)c(Br)c1` was tested, and the outcome was “inactive”. In the case of `CN1CCN(C2Cc3ccccc3Sc3ccc(Cl)cc32)CC1` (configuration not stated), the outcome is reported as “inactive”. For `CCCCCCCCCCOCC(O)CN` (configuration not stated), the outcome was “inactive”. For `C=C1C(C)(C)[C@@]2(Cl)C(Cl)[C@]1(Cl)C(Cl)(Cl)C2(Cl)Cl` (some centres not stated), the outcome was “inactive”. `O=C1NCCN1CCN1CCC(c2cn(-c3ccc(F)cc3)c3ccc(Cl)cc23)CC1` was tested, and the outcome was “inactive”. With `N[C@@H](CSSC[C@H](N)C(=O)O)C(=O)O` the outcome was “inactive”. `c1ccc(Sc2ccccc2)cc1` was tested, and the outcome was “inactive”. For `Oc1ccc(-c2ccccc2)c(Cl)c1`, the outcome was “inactive”. For `COc1ccccc1OCCNCC(O)COc1cccc2[nH]c3ccccc3c12` (configuration not stated), the outcome was “inactive”. With `CCCSS/C(CCO)=C(\C)N(C=O)Cc1cnc(C)nc1N` the outcome was “inactive”. For `Cc1cn[nH]c1`, the outcome was “inactive”. With `C=CC(C)(CCC=C(C)C)OC(=O)/C=C/c1ccccc1` (configuration not stated) the outcome was “inactive”. For `C[C@@H]1CC[C@H]2C(C)(C)[C@H]3C[C@@]12CC[C@@]3(C)O`, the outcome was “inactive”. `C[Si](C)(C)Cl` was tested, and the outcome was “inactive”. `CCN(CC)CCOC(=O)C1(C2CCCCC2)CCCCC1` was tested, and the outcome was “inactive”. In the case of `Cc1c(C(=O)O)cccc1[N+](=O)[O-]`, the outcome is reported as “inactive”.
